Holding throughout (experiment): glycan array binding signal (z-score within array); higher = stronger binding
Conditions in all cases: glycan notation: IUPAC condensed, linker removed

Test [1] has as its target GlcNAc(b1-2)[GlcNAc(b1-6)]Man(a1-6)[GlcNAc(b1-2)Man(a1-3)]Man(b1-4)GlcNAc(b1-4)GlcNAc. In short, it runs like this:
(§1)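 The Consortium for Functional Glycomics database supplied 3228 glycan arrays, of which those lacking an available protein sequence were dropped. The binding signal, a within-array Z-score, was averaged across arrays of the same protein sequence and across linkers. Negative scores can be read as non-binding.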

In test [2] the target is GlcNAc(b1-3)Gal(b1-4)GlcNAc(b1-2)Man(a1-3)[GlcNAc(b1-3)Gal(b1-4)GlcNAc(b1-2)Man(a1-6)]Man(b1-4)GlcNAc(b1-4)[Fuc(a1-6)]GlcNAc. In short, it runs like this: as §1
For test [3], the target named is GlcNAc(b1-3)Gal(b1-4)GlcNAc(b1-3)Gal(b1-4)GlcNAc(b1-2)Man(a1-3)[GlcNAc(b1-3)Gal(b1-4)GlcNAc(b1-3)Gal(b1-4)GlcNAc(b1-2)Man(a1-6)]Man(b1-4)GlcNAc(b1-4)[Fuc(a1-6)]GlcNAc. The method in brief: as §1
The target in test [4] is GlcNAc(b1-3)Gal(b1-4)GlcNAc(b1-3)Gal(b1-4)GlcNAc(b1-3)Gal(b1-4)GlcNAc(b1-3)Gal(b1-4)GlcNAc(b1-2)Man(a1-3)[GlcNAc(b1-3)Gal(b1-4)GlcNAc(b1-3)Gal(b1-4)GlcNAc(b1-3)Gal(b1-4)GlcNAc(b1-3)Gal(b1-4)GlcNAc(b1-2)Man(a1-6)]Man(b1-4)GlcNAc(b1-4)[Fuc(a1-6)]GlcNAc. The method in brief:
as §1

In test [5] the target is GlcNAc(b1-3)Gal(b1-4)GlcNAc(b1-3)Gal(b1-4)GlcNAc(b1-3)GalNAc. In short, it runs like this:
as §1

The target in test [6] is GlcNAc(b1-4)GlcNAc. The method in brief: as §1
The target in test [7] is Neu5Ac(a2-3)Gal(b1-3)GlcNAc(b1-2)Man. In short, it runs like this: as §1
The target in test [8] is Neu5Ac(a2-3)Gal(b1-3)GlcNAc(b1-6)GalNAc. The method in brief: as §1
Test [9] addresses Neu5Ac(a2-3)Gal(b1-4)GlcNAc(b1-3)GalNAc. In short, it runs like this: as §1
The target in test [10] is Neu5Ac(a2-3)Gal(b1-4)GlcNAc(b1-6)GalNAc. In short, it runs like this:
as §1

Test [11] has as its target Neu5Ac(a2-3)Gal(b1-4)[Fuc(a1-3)]GlcNAc(b1-3)GalNAc. The method in brief:
as §1

The target of test [12] is Neu5Ac(a2-3)GalNAc. In short, it runs like this: as §1
The target in test [13] is Neu5Ac(a2-6)Gal(b1-4)GlcNAc(b1-2)Man(a1-3)[Neu5Ac(a2-6)Gal(b1-4)GlcNAc(b1-2)Man(a1-6)]Man(b1-4)GlcNAc(b1-4)GlcNAc. In short, it runs like this:
as §1

For test [14], the target named is Neu5Ac(a2-6)Gal(b1-4)GlcNAc(b1-3)[Neu5Ac(a2-6)Gal(b1-4)GlcNAc(b1-6)]GalNAc. The method in brief:
as §1

For test [15], the target named is Neu5Ac(a2-6)GalNAc(b1-4)GlcNAc6S. The method in brief: as §1
Test [16] addresses Neu5Ac(a2-8)Neu5Ac(a2-8)Neu5Ac. The method in brief: as §1
Test [17] concerns the target Neu5Ac(b2-6)GalNAc. The method in brief: as §1
Test [18] has as its target Neu5Gc(a2-3)Gal(b1-4)GlcNAc. The method in brief: as §1

The entries come from a sample that favours the strongest signals as a whole.

B1: ClecSol-Fc (Cryptosporidium parvum) (protein)
chain: CPEGWISNGEKTRCFKLVTFDRPRTFSHGFKACNDLGGTEVETRRRNGSKETNEYPVTLASVYKLSDEEAIRRTLVEQGDIHKTANGCFVGLRKYAFFRYPPGWYWIDSGSPVSVRDSEINWTSSYNASWLLRFKFPFEKCGFFDIGGLGRRPCWLIDSELSCAVCGTVAYDSGGLNPNKYSELIKQTDEIISKEPKLDLPGYNNLNCTDAWENNLSVGLCQNVSNILDSAWSSYQSSLNFPSINFNWKEDSTNEGGDQVYHNSYLDLPRYKQKKTFYWDQDPGTIPALSDEMKLIGLSAQPTYHPLDRSSSGSFESDSTESGRANEERNDTLEEMIYKQSSDSIEDILVPVTKPIFSDYSSIGRNSGVEEVYSSNVSTISSKGVVFPNTTTSSDNDFTKNNPANSSKHTSTSTTTNTTTTTTRTTTTTTTTTTTTTTTTTTTTETTTTKKSTTATKNTTTT
Consider B1, for which the “glycan array binding signal (z-score)” value in test [1] was -0.117; in test [2], 0.693; in [3], -0.079; in test [4] it was 0.18; in [5] it was 0.074; in [6], 5.31. Also, the “glycan array binding signal (z-score)” value in test [7] is -0.101; in test [8], -0.123; in [9], -0.229; in test [10], -0.11; in test [11] it was -0.101; in test [12], 0.005. Besides, the “glycan array binding signal (z-score)” value in test [13] is -0.172; in test [14] it was -0.216; in [15], -0.03; in [16], 0.518; in test [17], -0.003; in test [18], -0.119.

(Values after the supplement of paper PMC8728848.)
